Measured values published in PubChem BioAssay.

These compounds were tested against Neurogenic locus notch homolog protein 2 (Homo sapiens) (UniProt Q04721) (assay: Notch2 binders on small-molecule microarrays, primary screen, biochemical, small-molecule microarray, 635 nm fluorescence, stem cell growth factors (AID 1073)). Details: Notch2 binding, higher = more signal.
Sequence of Neurogenic locus notch homolog protein 2 (Homo sapiens) (Q04721 whole entry, looked up): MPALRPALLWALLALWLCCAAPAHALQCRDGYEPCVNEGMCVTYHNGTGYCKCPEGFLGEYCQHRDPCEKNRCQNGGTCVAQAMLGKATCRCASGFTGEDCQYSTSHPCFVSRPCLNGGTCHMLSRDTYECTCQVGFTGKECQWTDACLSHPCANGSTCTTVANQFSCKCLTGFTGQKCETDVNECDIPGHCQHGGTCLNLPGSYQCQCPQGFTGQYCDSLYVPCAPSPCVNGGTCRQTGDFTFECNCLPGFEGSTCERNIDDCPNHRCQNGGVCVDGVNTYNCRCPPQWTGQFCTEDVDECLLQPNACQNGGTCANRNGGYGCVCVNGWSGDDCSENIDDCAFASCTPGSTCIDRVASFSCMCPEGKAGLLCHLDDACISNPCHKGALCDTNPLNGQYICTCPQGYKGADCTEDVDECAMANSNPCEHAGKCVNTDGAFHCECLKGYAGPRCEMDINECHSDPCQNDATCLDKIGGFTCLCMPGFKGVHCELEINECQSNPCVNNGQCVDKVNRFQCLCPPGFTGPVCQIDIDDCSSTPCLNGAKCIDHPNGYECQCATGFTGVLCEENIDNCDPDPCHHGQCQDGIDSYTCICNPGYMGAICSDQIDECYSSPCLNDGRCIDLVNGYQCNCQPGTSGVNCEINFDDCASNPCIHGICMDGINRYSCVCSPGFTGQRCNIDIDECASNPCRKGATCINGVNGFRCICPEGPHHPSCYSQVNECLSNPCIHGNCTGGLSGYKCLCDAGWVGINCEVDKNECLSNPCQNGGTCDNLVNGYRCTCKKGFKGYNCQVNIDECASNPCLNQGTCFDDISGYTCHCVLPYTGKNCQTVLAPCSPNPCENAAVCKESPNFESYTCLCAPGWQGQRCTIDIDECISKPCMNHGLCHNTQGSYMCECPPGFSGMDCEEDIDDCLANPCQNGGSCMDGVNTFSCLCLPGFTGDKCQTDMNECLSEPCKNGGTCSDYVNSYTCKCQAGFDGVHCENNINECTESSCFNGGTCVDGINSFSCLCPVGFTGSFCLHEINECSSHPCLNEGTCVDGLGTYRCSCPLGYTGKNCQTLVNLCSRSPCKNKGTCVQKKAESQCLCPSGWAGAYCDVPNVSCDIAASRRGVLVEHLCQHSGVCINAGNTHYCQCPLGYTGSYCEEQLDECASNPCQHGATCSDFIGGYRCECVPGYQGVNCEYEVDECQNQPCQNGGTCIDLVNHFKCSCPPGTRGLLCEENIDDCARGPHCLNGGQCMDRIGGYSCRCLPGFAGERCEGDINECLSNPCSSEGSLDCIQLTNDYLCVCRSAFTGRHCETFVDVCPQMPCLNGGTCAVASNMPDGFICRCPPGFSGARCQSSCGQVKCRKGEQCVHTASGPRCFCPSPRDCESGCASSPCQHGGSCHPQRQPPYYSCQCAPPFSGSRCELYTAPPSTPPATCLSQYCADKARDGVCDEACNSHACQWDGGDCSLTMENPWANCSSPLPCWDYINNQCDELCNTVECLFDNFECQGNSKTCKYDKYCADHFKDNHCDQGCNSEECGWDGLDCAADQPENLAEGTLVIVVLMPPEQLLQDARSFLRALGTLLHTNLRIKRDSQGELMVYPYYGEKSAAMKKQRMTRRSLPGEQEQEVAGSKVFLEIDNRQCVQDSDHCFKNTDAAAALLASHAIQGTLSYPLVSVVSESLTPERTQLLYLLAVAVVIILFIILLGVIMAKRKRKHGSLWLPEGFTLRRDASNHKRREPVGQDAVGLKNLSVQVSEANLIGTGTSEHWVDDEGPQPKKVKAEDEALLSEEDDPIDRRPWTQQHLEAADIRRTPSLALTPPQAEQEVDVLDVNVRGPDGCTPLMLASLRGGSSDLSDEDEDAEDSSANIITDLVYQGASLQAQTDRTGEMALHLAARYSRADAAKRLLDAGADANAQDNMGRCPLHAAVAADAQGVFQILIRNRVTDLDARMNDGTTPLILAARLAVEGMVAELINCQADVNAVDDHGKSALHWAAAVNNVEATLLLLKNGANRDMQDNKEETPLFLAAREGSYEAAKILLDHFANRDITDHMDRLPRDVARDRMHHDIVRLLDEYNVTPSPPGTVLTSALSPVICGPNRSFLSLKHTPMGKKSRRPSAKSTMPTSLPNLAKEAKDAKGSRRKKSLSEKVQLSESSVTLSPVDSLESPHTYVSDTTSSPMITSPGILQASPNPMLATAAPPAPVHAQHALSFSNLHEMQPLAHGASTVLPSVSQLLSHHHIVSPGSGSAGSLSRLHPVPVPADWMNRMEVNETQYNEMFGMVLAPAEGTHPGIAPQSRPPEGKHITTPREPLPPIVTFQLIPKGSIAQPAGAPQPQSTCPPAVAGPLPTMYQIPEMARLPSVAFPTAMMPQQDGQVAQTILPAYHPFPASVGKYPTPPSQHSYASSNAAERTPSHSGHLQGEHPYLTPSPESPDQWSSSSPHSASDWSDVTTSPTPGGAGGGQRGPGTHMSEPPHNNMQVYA
Compound C=C(CCCC)/C(=C/C[C@H](OC(C)=O)c1ccc(CO)o1)c1cc(C(=O)OC)ccc1OC has a composite z-score of -0.0467. With CC(C)(C)OC(=O)CC[C@]1(C(=O)NCC(O)CO)N=C(c2ccc(OCCCO)cc2)O[C@H]1c1ccccc1CN=[N+]=[N-] (some centres undefined) the composite z-score was 1.68. Work on COC(=O)[C@@]1(Cc2ccc(OC)cc2)[C@H]2c3cc(C(=O)N(C)C)n(Cc4ccc(OC)c(OC)c4)c3C[C@H]2CN1C(=O)c1ccccc1 yielded a composite z-score of 1.73. Work on [N-]=[N+]=NCc1ccccc1C[C@@]1(C(=O)NCc2ccccc2)N=C(c2ccc(OCCCO)cc2)O[C@@H]1c1ccccc1CN=[N+]=[N-] yielded a composite z-score of 0.933. In the case of [N-]=[N+]=NCc1ccccc1[C@H]1OC(c2ccc(OCCCO)cc2)=N[C@@]1(Cc1ccccc1)C(=O)O, the composite z-score is reported as 0.653. NC(=O)NCC#Cc1ccc2c(c1)[C@]1(C(=O)N2)[C@H](C(=O)NC[C@H](O)c2ccccc2)[C@H]2C(=O)O[C@H](c3ccccc3)[C@H](c3ccccc3)N2[C@@H]1c1ccccc1OCCO gave a composite z-score of -0.686. Compound C=C(C(=O)CC[C@H](OC(=O)c1cccnc1)c1ccccc1OCCO)C(C)C has a composite z-score of 0.0984. COc1ccc([Si](C)(C)[C@@H]2[C@@H](CCO)O[C@]3(C(=O)N(Cc4ccc(N5C(=O)c6cccc7cccc5c67)cc4)c4ccccc43)[C@H]2C)cc1 showed a composite z-score of -0.35. Work on COc1ccc([Si](C)(C)[C@H]2[C@H](CCO)O[C@@]3(C(=O)N(Cc4ccccc4)c4ccc(N5C(=O)COc6ccccc65)cc43)[C@@H]2C)cc1 yielded a composite z-score of 0.167. Work on O=C1C2C=CC(C(O)c3ccccn3)N(Nc3ccccc3F)C2C(=O)N1c1ccccc1 (centres undefined) yielded a composite z-score of 0.417. CN(C)CCCC[C@@H]1NC(=O)[C@@H]2C[C@H](C(=O)NCCCCCN)[C@H](c3ccc(O)cc3)N2C1=O was tested, and the composite z-score was 0.235. For O=C(NCC(O)CO)[C@@]1(Cc2ccccc2)COC(c2ccc(OCCCO)cc2)=N1 (some centres undefined), the composite z-score was -0.0908. Work on CCOC(=O)N1C(c2ccc(OCCCO)cc2)=NC(C(=O)OC)N1C(=O)OCC (centres undefined) yielded a composite z-score of 1.17. In the case of CO[C@H]1O[C@H](CO)[C@@H](OC(=O)Nc2cccc(F)c2)[C@H](OC(=O)Nc2ccccc2-c2ccccc2)[C@@H]1OC(=O)Nc1ccccc1-c1ccccc1, the composite z-score is reported as 1.65. For O=C1OCC=C[C@H]2OC34C=CCN(c5ccc6ccccc6c5)C(=O)[C@H]3N(CCO)C(=O)[C@@H]4[C@@H]12 (some centres undefined), the composite z-score was -1.4. COc1cc2c(cc1O)C(c1ccc(CN3CCCC3)cc1)N(Cc1sc3ccccc3c1Cl)CC2 (centres undefined) gave a composite z-score of 0.805. O=C1OCC=C[C@H]2OC34C=CCN(c5ccc(Cl)cc5)C(=O)[C@H]3N(CCCO)C(=O)[C@@H]4[C@@H]12 (some centres undefined) was tested, and the composite z-score was -1.6. For NC(=O)[C@@]1(CCS(=O)(=O)c2ccccc2)N=C(c2ccc(OCCCO)cc2)O[C@H]1c1ccccc1, the composite z-score was 0.251. For CC(=O)NCCCC[C@@H]1NC(=O)[C@@H]2C[C@H](C(=O)NCc3ccc(F)cc3)[C@H](c3ccc(O)cc3)N2C1=O, the composite z-score was -0.326. O=C1OCCC=C[C@H]2OC34C=CCN(c5ccc6ccccc6c5)C(=O)[C@H]3N(CCCCCCO)C(=O)[C@@H]4C12 (some centres undefined) was tested, and the composite z-score was -0.834. Compound Cc1ccc(F)cc1S(=O)(=O)N[C@@H]1CCN(Cc2ccc(C(F)(F)F)cc2)C1 has a composite z-score of -1.26. For CC(C)NC(=O)[C@@]1(c2ccc([N+](=O)[O-])cc2)CC(=O)N(C(C)C)[C@@H]1c1ccc(CO)cc1, the composite z-score was -0.999. C=CCC(OC(C)=O)[C@@H]1[C@@H](N(Cc2ccc(-c3ccccc3)cc2)C(=O)c2ccc(C)cc2)c2cc(OCCCO)ccc2N1C(=O)c1ccc2ccccc2n1 (some centres undefined) gave a composite z-score of 0.0291. C=CCC(OC(C)=O)[C@@H]1[C@@H](N(Cc2cc3ccccc3o2)C(=O)c2ccc(C)cc2)c2cc(OCCCO)ccc2N1C(=O)c1ccc(-c2ccccc2)cc1 (some centres undefined) gave a composite z-score of 0.127. COCCCNC(=O)[C@@]1(Sc2ccc(C)cc2)CC(=O)N(Cc2ccccc2)[C@@H]1c1ccc(CO)cc1 was tested, and the composite z-score was -0.774. Compound COc1ccc(C(=O)Nc2cccc(CN3C(=O)[C@@]4(O[C@@H](CCn5cc([C@H](O)c6ccccc6)nn5)[C@H]([Si](C)(C)c5ccc(OC)cc5)[C@H]4C)c4ccccc43)c2)cc1 has a composite z-score of 0.336. CN1C(=O)C2C=CC(C(O)c3ccccc3)N(NC(=O)OC(C)(C)C)C2C1=O (centres undefined) was tested, and the composite z-score was 1.34. Compound [N-]=[N+]=NCc1ccccc1C[C@]1(C(=O)NCc2ccccc2)COC(c2ccc(OCCCO)cc2)=N1 has a composite z-score of 0.472. For C=CC[C@@]1(C(=O)NCCN2CCOCC2)N=C(c2ccc(OCCCO)cc2)O[C@@H]1c1ccccc1CN=[N+]=[N-], the composite z-score was 0.674.
